# Bioassay records from PubChem BioAssay.
# DT40 TDP1 no CPT – qHTS for Inhibitors of human tyrosyl-DNA phosphodiesterase 1 (TDP1): qHTS in cells in absence of CPT | DT40 Tdp1-/- hTDP1 cells, no CPT, ATP luminescence, 48 h | Potency, µM (series often up to 46.2 µM), for inactives: at the highest dose activity change, negative = growth inhibition, most hits filed as inhibitors | actives 15% (n = 420,000) | AID 686978, 2013; further: potency means the concentration at half of the fitted maximal effect; nearly all actives have a fitted effect of over 55% in size
#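 No-CPT arm: Tdp1-/-;hTDP1 DT40 cells (400/well) plus compounds, incubated ≥48 hr at 37 °C. Readout CellTiter-Glo luminescence.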
# TDP1 cell CPT – qHTS for Inhibitors of human tyrosyl-DNA phosphodiesterase 1 (TDP1): qHTS in cells in presence of CPT | actives 12% (n = 420,000) | Potency, µM (highest dose often 46.2 µM), inactives show top-dose activity change, negative = growth inhibition, most hits filed as inhibitors | AID 686979, 2013 | chicken DT40 Tdp1-/-;hTDP1 cells + 20 nM CPT, ATP luminescence, 48 h; further: potency means the concentration at half of the fitted maximal effect; nearly all actives have a fitted effect of over 55% in size
#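 Chicken DT40 Tdp1-/- cells stably complemented with human TDP1 were seeded at 400 cells/well in medium containing 20 nM camptothecin, exposed to pin-transferred compounds, and grown at 37 °C for at least 48 hr. Viability was read as ATP luminescence.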
# IL1B secr inh – qHTS for Inhibitors of Inflammasome Signaling: IL-1-beta AlphaLISA Primary Screen | activity change, % at 57.5 µM | THP-1 LPS/ATP IL-1B secretion, AlphaLISA, 16 h; active compounds read low | AID 743279, 2014 | actives 4.7% (n = 360,000); in the data active means activity change below about -50%; inconclusive means mostly about -30% to -49%
#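 Secreted IL-1B measured by AlphaLISA bead assay after 16 h compound exposure of THP-1 cells; compounds (final up to 57.5 uM) added 1 h before LPS (250 ng/mL) and ATP (1.25 mM) stimulation; lower signal means less secretion.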
# HT1080 IDH1KD tx – qHTS for induction of synthetic lethality in tumor cells producing 2HG: qHTS for the HT-1080-IDH1KD cell line | AID 686971, 2013 | HT-1080 IDH1 knockdown viability, ATP luminescence, 48 h | actives 2% (n = 360,000) | Potency, µM (titrated, usually from 46.1 µM), without a hit: at the highest dose activity, negative = toxicity, actives largely listed as cytotoxic;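 further: potency means the concentration at half of the fitted maximal effect; 0% = DMSO wells and -100% = cell-free medium wells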
#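 Viability of IDH1-knockdown HT-1080 fibrosarcoma cells was assessed by CellTiter-Glo after 48 h at 37 °C with titrated compound; concentration-effect curves were classified by fit quality and response size.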
# uPA generation – qHTS for Inhibitors of Cell Surface uPA Generation; Potency, µM (series often up to 38.3 µM), for inactives: at the highest dose activity change, negative = inhibition, most hits filed as inhibitors; actives 0.31% (n = 330,000); cell surface uPA generation assay, qHTS; active means well fitted inhibition curve with a large enough effect; inconclusive means small, poorly fitted or top-dose-only effect; inactive means no such curve, though single readings can be large or run the other way; tested in mouse RAW 264.7 cells; further: potency means the concentration at half of the fitted maximal effect; nearly all actives have a fitted effect of over 55% in size
# HT1080-NT tox – qHTS for induction of synthetic lethality in tumor cells producing 2HG: qHTS for the HT-1080-NT fibrosarcoma cell line; HT-1080-NT fibrosarcoma viability, CellTiter-Glo ATP luminescence, 48 h; Potency, µM (series often up to 46.1 µM), for the others: at the top dose activity, negative = less viability, most hits filed as cytotoxic; actives 1.6% (n = 360,000); AID 686970, 2013;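 further: NT is the 2HG producing partner of a matched IDH1 knockdown line; potency means the concentration at half of the fitted maximal effect; 0% = DMSO-treated cells and -100% = media-only wells without cells; nearly all actives have a fitted effect of over 55% in size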
#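 Luminescent CellTiter-Glo readout after 48 hours of compound exposure at 37 degrees C defined viability of HT-1080-NT cells. Activity was normalized to DMSO wells and cell-free media wells; concentration-response curves were fitted and assigned curve classes.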
# Numbers without * were called inactive; ? = inconclusive; nt = no result given; [ ] = remark or other dose. Compounds with a hit are over-represented: about 19% of the library has one in this group of screens. Unless noted, the call rests on the fitted dose curve; in most records, active means well fitted curve in the direction sought with a large enough effect; inconclusive means small, poorly fitted or top-dose-only effect, or another doubt; inactive means no such curve, though single readings can be large; an effect the other way counts as inactive or inconclusive. Unless noted, on the % scale 0 is the no-effect control and ±100 the full control effect.
SMILES,DT40 TDP1 no CPT,TDP1 cell CPT,IL1B secr inh,HT1080 IDH1KD tx,uPA generation,HT1080-NT tox
COc1ccc(-n2c(C)nc3sc4c(c3c2=O)CCC4)cc1,?,-17%,51,-28%,-3%,-2%
CCOC(=O)c1c(CN2CCNCC2)nc2ccc(Cl)cc2c1-c1ccccc1,4.6µM*,4.6µM*,-64*,?,-1%,-16%
COc1ccc(C(=O)Nc2cccc(C(=O)NCc3ccccc3)c2)cc1,?,21µM*,4,?,-20%,-24%
COc1ccc(-c2cc3nc4n(c(=O)c3s2)CCC4)cc1,?,15µM*,0,0%,nt,2%[9.24 µM]
O=C(N/N=C/c1ccccc1F)c1ccccc1OCc1ccccc1,21µM*,?,21,-2%,-3%,-13%
COc1ccc(C(N)c2csc(Nc3nncc4ccccc34)n2)cc1 (configuration not stated),?,?,-17,?,nt,?
Cc1c(C(=O)N2CCN(c3cccc(Cl)c3)CC2)cccc1[N+](=O)[O-],16µM*,16µM*,-1,-14%,19%,-10%
COc1cccc(C(C(=O)NC2CCCC2)N(C(=O)c2ccco2)c2ccc(-n3cnnn3)c(C)c2)c1OC (configuration not stated),2.9µM*,?,-6,0%,-3%,1%
COc1ccc(CCN2CC(C(=O)OCc3ccccc3Cl)CC2=O)cc1OC (configuration not stated),-29%,16%,32,12%,-2%,6%
COc1ccc(OC)c(NC(=O)CC2C(=O)NCCN2C(=O)C(F)(F)F)c1 (configuration not stated),-6%,-8%,nt,nt,nt,nt
COc1ccccc1NC(=O)c1ccc(NC(=O)c2ccco2)cc1,16µM*,?,-75*,-2%,-3%,-6%
OCC1(Cc2ccccc2)CCN(Cc2cccc(F)c2F)CC1,?,?,-12,-1%,9%,5%
CCOc1ccccc1NC(=O)c1ccc(NC(=O)c2ccco2)cc1,16µM*,?,-58*,-6%,5%,-8%
CC1CC(C)CN(C(CCc2ccccc2)C(=O)NC2CCCCC2)C1 (configuration not stated),-16%,?,7,2%,nt,-3%
O=C(COCc1cc(-c2ccc3c(c2)OCO3)on1)N1CCN(c2ccccc2)CC1,?,?,?,-29%,-2%,-28%
Cc1cccc(CNC(=O)c2ccc3c(c2)N(C)C(=O)C2CCCCN32)c1 (configuration not stated),?,13µM*,nt,nt,nt,nt
CSCCC(NS(=O)(=O)c1ccc2c(c1)oc(=O)n2C)C(=O)N1CCN(c2cc(Cl)ccc2C)CC1 (configuration not stated),15µM*,?,nt,nt,nt,nt
Cc1cnc(C)c(-c2cccc3c2OC(CNC(=O)c2cc(C)on2)C3)n1 (configuration not stated),-7%,-1%[9.04 µM],nt,nt,nt,nt
CCN1CCN(c2cc(C)c3cc(NC(=S)NCCCOC)ccc3n2)CC1,2%,?,-10,-6%,9%,-14%
COc1ccc(-c2nc3ccccc3c(=O)n2CCOc2ccccc2C)cc1,18µM*,?,28,10%,9%,-6%
CC(C)n1ncc2c(C(=O)NCCOc3ccccc3F)cc(C3CC3)nc21,3.3µM*,12µM*,-26,-8%,3%,-3%
CC1=CC(=O)C2(C)C(C)=C(C)C12C (configuration not stated),-19%,-9%,-8,9%,nt,5%
CCOC(=O)c1sc2ccccc2c1S(=O)(=O)Nc1ccc(OC)c(Cl)c1,-29%,?,nt,nt,nt,nt
O=c1c(-c2ccc(Cl)cc2)nc2cnc(N3CCOCC3)nc2n1-c1ccccc1,-12%,11%,nt,nt,nt,nt
Cc1ccccc1C(=O)Nc1cccc(OCc2cc(=O)n3c(C)csc3n2)c1,-13%,-2%,nt,nt,nt,nt
SMILES,DT40 TDP1 no CPT,TDP1 cell CPT,IL1B secr inh,HT1080 IDH1KD tx,uPA generation,HT1080-NT tox
COc1ccccc1OCCCSc1nc(-c2ccc(C(C)(C)C)cc2)nc2cc(=O)[nH]n12,?,-100%,nt,nt,nt,nt
Fc1ccc(N2CCN(Cc3cccn3-c3nnc(N4CCN(C5CCCCC5)CC4)s3)CC2)cc1,-15%,9%,nt,nt,nt,nt
Cc1cc(NC(=O)c2ccccc2F)on1,3%,13µM*,-3,11%,-3%,1%
N#Cc1ccccc1NC(=O)COC(=O)c1ccc(F)cc1F,-3%,1%,21,9%,1%,2%
Cc1c(Cl)cccc1NC(=O)Cn1cccc1,-6%,1%,8,5%,nt,10%
CC(=O)N1CCc2cc(CNC(=O)Nc3cc(Cl)ccc3C)ccc21,-22%,-8%,nt,nt,nt,nt
CCc1nc(NC(=O)c2sc(C)nc2C)sc1C(=O)OC,-1%,-8%,-2,0%,-9%,-1%
CCCn1c2ccc(C)cc2c2nnc(SCCN3CCOCC3)nc21,16µM*,?,-61*,?,-14%,?
C[C@H]1CN([C@@H](C)CO)C(=O)Cc2cc(NC(=O)CCC(F)(F)F)ccc2O[C@H]1CN(C)Cc1ccc(C(F)(F)F)cc1,?,?,-69*,?,-14%,?
O=C1C(N2CCOCC2)=C(n2nnc3ccccc32)C(=O)c2ccccc21,3.3µM*,2.3µM*,-78*,16µM*,-16%,12µM*
CCNc1ncc2nc(-c3cccc(C#N)c3)c(=O)n(C)c2n1,-4%,4%,nt,nt,nt,nt
COc1ccc(-n2nnnc2SCC(=O)c2ccc(O)c(O)c2)cc1,?,?,20,-8%,-10%,-25%
COCCN1CCc2nc(SCC(=O)Nc3ccc(Br)cc3)[nH]c(=O)c2C1,1%,-1%,nt,nt,nt,nt
CC1CCCN(S(=O)(=O)c2ccc(S(=O)(=O)N3CCCN(Cc4ccccc4)C3)cc2)C1 (configuration not stated),?,16µM*,-3,16%,nt,-3%
CC1(C)Cc2ccccc2C(COc2ccccc2)=N1,?,?,-73*,0%,2%,-12%
CCOC(=O)c1cnc(SC)nc1Sc1cc(Cl)ccc1Cl,18µM*,21µM*,0,15%,-12%,17%
